Assay results from PubChem BioAssay AID504895 (National Center for Advancing Translational Sciences (NCATS), 2011).
Inconclusive results are not listed. Activity calls are given as the source filed them. Calls follow the shape of the dose curve; as a rule, active = well fitted curve in the direction sought with a large enough effect; inconclusive = small, poorly fitted or top-dose-only effect, or another doubt; inactive = no such curve, though single readings can be large or run the other way.

biological target: Protein phosphatase EYA2 (Homo sapiens) (UniProt O00167); assay: Inhibitors of Eya2ED: Hit Confirmation in Primary Screen; details: Recombinant Eya2ED, OMFP fluorescence phosphatase assay; series mostly up to 76.9 µM; activity change, negative = inhibition: at the top concentration
Sequence (O00167 whole entry, looked up): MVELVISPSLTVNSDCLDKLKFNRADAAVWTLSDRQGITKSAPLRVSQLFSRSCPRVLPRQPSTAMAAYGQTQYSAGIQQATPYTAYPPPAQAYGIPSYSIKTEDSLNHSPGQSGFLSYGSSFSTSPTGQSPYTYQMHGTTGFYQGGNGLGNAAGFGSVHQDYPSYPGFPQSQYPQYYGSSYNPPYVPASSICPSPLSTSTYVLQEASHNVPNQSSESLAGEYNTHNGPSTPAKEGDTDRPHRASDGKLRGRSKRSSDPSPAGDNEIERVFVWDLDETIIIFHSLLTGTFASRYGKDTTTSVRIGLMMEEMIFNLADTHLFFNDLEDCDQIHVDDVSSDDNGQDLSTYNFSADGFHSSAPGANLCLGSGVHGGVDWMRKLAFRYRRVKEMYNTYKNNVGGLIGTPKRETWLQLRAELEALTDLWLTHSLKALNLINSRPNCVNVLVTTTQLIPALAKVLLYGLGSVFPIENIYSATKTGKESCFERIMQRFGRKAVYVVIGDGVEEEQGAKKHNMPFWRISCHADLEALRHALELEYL
Text: The Eya proteins (Eya1-4) were originally identified as essential co-activators of the Six1 transcription factor. […] Knockdown of Six1 decreases cancer cell proliferation and metastases in several different cancer models. […] A fluorescence-based HTS assay has been perfomed against the Molecular Libraries Small Molecule Repository (MLSMR) and has the AID 488837 in this database. After completion of the primary screen, hits were re-ordered and tested again in the primary screen in a 12 point titration. NIH Chemical Genomics Center [NCGC] NIH Molecular Libraries Probe Centers Network [MLPCN] MLPCN Grant: DA030559-01 Assay Submitter (PI): Rui Zhao, University of Colorado, Denver
The Eya2 enzyme was kindly provided by the laboratory of Dr. Rui Zhao. The 3-O-methyl-fluorescein phosphate (OMFP) substrate and all buffer reagents were purchased from Sigma Aldrich. qHTS Assay Setup: 1. Buffer- 50 mM HEPES pH 7.5, 50 mM NaCl, 5 uM MgCl2, 0.05% BSA, 1 mM DTT. 2. OMFP Stock- 10 mM solution prepared in 100% DMSO and stored in single use aliquots at -20C. Assay Procedure- 1. Dispense 1.5 ul per well of Eya2 at 0.2 uM in black medium binding 1536 well Greiner plate 2. Transfer 23 nl of compound and control compound (EGTA) to plate 3. Incubate at ambient for 10 minutes 4. Dispense 1.5 ul per well of OMFP at 50 uM 5. Incubate at ambient for 10 minutes 6. Read on ViewLux using Excitation = 485 nm, Emission = 525 nm

Row | Structure (SMILES) | activity change, negative = inhibition
1 | CCOC(=O)c1ccc(N=C(CC)c2c(O)n(C)c(=O)n(C)c2=O)cc1 | -16% (inactive)
2 | O=[N+]([O-])c1ccc(N2CCCC2)c2ccncc12 | -9.57% (inactive)
3 | O=c1[nH]c(=O)n(C2CCCCC2)c(O)c1C1NCCc2ccccc21 (stereo not given) | -5.77% (inactive)
4 | O=C(O)C1C2CCC(O2)C1C(=O)Nc1cccc(Br)c1 (stereo not given) | 8.6% (inactive)
5 | Cn1c(O)c(/C=N/NC(=O)c2ccncc2)c(=O)n(C)c1=S | -13.9% (inactive)
